An excerpt weighted towards active compounds, which were near 14% of everything screened.
HCMV antiviral – inhibitors of human cytomegalovirus; HFF cells, HCMV-luciferase reporter, 72 h; stronger effect = lower value; activity change, negative = inhibition, % at 57.5 µM; 410,000 tested, 4.5% active; AID 1259415; in the data active = activity change below about -60%; inconclusive = no clear call, values can overlap the other calls; inactive = above about -39%
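Steps: HFFs plated, 16 h 37C; compounds added; HCMV-luciferase added to MOI 1 PFU/cell; 72 h 37C; OneGlo reagent, 5 min room temperature; luminescence read, normalized to controls.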
Pf growth 96h – P. falciparum growth inhibition at 96 hour, primary screen for plastid delayed-death inhibitors | P. falciparum luciferase reporter growth, 96 h | Potency, µM (titrated, usually from 28.7 µM), for the others: at the highest dose activity change, negative = inhibition, most hits filed as inhibitors | 320,000 tested, 6.9% active | AID 504834; note: potency is the fitted concentration of half-maximal effect
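Readout is luminescence from an integrated firefly luciferase in P. falciparum. Red cells, 2% hematocrit and 0.05% parasitemia final, were cultured with compound through two parasite generations (96 hours) at 37 C, 5% CO2.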
Lassa entry inh – Lassa virus entry inhibition. Lassa virus pseudotype entry inhibition, cell reporter. 300,000 tested, 1.2% active. AID 540256. Potency, µM (highest dose often 37.9 µM), for the others: at the highest dose activity change, negative = inhibition, most hits filed as inhibitors; calls by dose curve; tested in HEK293 cells; note: potency is the fitted concentration of half-maximal effect; nearly all actives have a fitted effect of over 50% in size
Pf growth 48h – inhibits P. falciparum growth in the first generation, 48 h. P. falciparum luciferase growth in erythrocytes, 48 h. Potency, µM (top dose mostly 28.7 µM), for the others: at the highest dose activity change, negative = inhibition, usual class: inhibitors. 310,000 tested, 5.9% active. AID 504832; note: potency is the fitted concentration of half-maximal effect
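Luminescence readout; reporter = integrated firefly luciferase in P. falciparum. RBC culture at 2% hematocrit, 0.1% parasitemia final, 37 C/5% CO2; decreased signal taken as growth inhibition.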
HCV inhibitor – HCV inhibition; Huh7.5.1 HCVcc-Cre infection, luciferase reporter, 44 h; Potency, µM (titrated, usually from 41.8 µM), inactives show at the highest dose activity change, negative = inhibition, usual class: inhibitors; 340,000 tested, 3.4% active; note: potency is the fitted concentration of half-maximal effect
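Reporter virus HCVcc-Cre (~0.5 moi) infects cells exposed to compound; seeding density 1,000 cells/well with 4 h settling beforehand. Luminescence, 15 sec read, taken 44 h post-infection following a 15 min RT substrate incubation.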
MARV entry inh – Marburg virus entry inhibition; Marburg virus pseudotyped entry inhibition, cell reporter; Potency, µM (top dose mostly 37.8 µM), inactives show at the top dose activity change, negative = inhibition, hits mostly inhibitors; 300,000 tested, 1.8% active; AID 540276; calls by dose curve; tested in HEK293 cells; note: potency is the fitted concentration of half-maximal effect
* marks the source's active call; other numbers are inactive results; u = inconclusive; x = no result shown; + = active, no number; ! = not confirmed by another sample; [ ] = another dose, or the depositor's remark. Unless noted, calls come from the whole dose curve; as a rule, active = well fitted inhibition curve with a large enough effect; inconclusive = small, poorly fitted or top-dose-only effect, or another doubt; inactive = no such curve, though single readings can be large or run the other way. % is set by controls: 0 for no effect and ±100 for the full control effect.

SMILES	HCMV antiviral	Pf growth 96h	Lassa entry inh	Pf growth 48h	HCV inhibitor	MARV entry inh
Cn1c(=O)c2c(SCc3ccccn3)nc(CC(C)(C)C)nc2n(C)c1=O	28	u	x	12µM*	u	x
COc1ccccc1CNn1c(-c2cccc(C)c2)nc2ccccc2c1=O	-8	12µM*	u	x	u	u
CC(=O)Nc1ccc(NC(=O)CSc2nc3ccccc3nc2N2CCCCC2)cc1	-13	7%	4%	u	-4%	21%[46.1 µM]
O=C1NC[C@@H](CCCCN2C[C@H](Cc3ccccc3)N(CCC3CCCCC3)C(=O)C2=O)N(CC2CCCCC2)C1=O	-17	x	x	x	x	x
Cc1cc(C)cc(NC(=O)c2ccc3oc(=O)c(S(=O)(=O)c4ccc(F)cc4)cc3c2)c1	5	x	-9%[46.1 µM]	x	x	u
O=C(Nc1cccc2cccnc12)c1cccc2ccccc12	u	1%	-24%[46.1 µM]	x	u	u
Cc1nc2c(C)cccc2c(SC(=N)N)c1CC=C(Cl)Cl	14	-1%	x	-1%	1%	x
COc1ccc(/C=C/C(=O)c2ccc([N+](=O)[O-])o2)cc1	44	20%	x	u	18%	x
Cc1cc(C)c(C)c(S(=O)(=O)NCc2ccncc2)c1C	-68*	u	u	9%	7.1µM*	u
Cc1ccc(-n2ncc(C(=O)NCCN3CCC(Cc4ccccc4)CC3)c2C2CCN(C(=O)OC(C)(C)C)CC2)cc1	+	x	u	x	x	x
NC[C@H](O)c1ccc(O)c(O)c1	-28	1%	u	1%	1%	14µM*!
Cc1nn(-c2ccccn2)c2c1C(c1c(F)cccc1Cl)C1=C(N2)c2ccccc2C1=O (centres undefined)	x	9.3µM*	-4%	10µM*	7%	5%
FC(F)(F)c1cccc(NC(=S)N2CCN(c3cccc(C(F)(F)F)c3)CC2)c1	-8	5.9µM*	u	-4%	-20%	u
CC(C)OCC(O)CN1CCN(CCN2C(=O)c3cccc4cccc(c34)C2=O)CC1 (centres undefined)	-30	1%	x	16%	u	x
CCC1=C2CC[C@H]3C(=O)N(C)C(=O)[C@H]3[C@H]2[C@@]2(Cc3ccccc3)C(=NCC(=O)OC)OC(=O)N2C1=O	-6	u	x	32%	60%	x
C=CCOc1ccc(Cl)cc1-c1noc(-c2csc([C@H]3C[C@H](O)[C@@H](CO)O3)n2)n1	28	x	x	x	x	x
O=C(COc1coc(CN2CCN(c3ccccc3)CC2)cc1=O)NC1CCCC1	-24	u	11%	u	1%	-23%
Clc1ccc(Cn2ccc(-c3ccc4c(c3)OCO4)n2)cc1Cl	12	123%	u	7%	25µM*	-6%
CCCn1c(-c2ccc(OC)cc2)nc2nc3ccccc3nc21	0	3.7µM*	-4%	9%	-2%	10%
O=C(Cn1c(-c2ccccc2)c[n+]2ccsc12)c1ccccc1	-62*	u	x	u	-1%	x
Cc1ccccc1NCc1nc2ccccc2n1C	96	0%	x	155%	-4%	x
CC1CCN(C(=O)CCCOc2cc(=O)n(C)c3ccccc23)CC1	414	49%	-4%	-27%	u	1%
CCOc1ccc(C(=O)NCc2cccs2)cc1	65	0.66µM*	11%	17%	-8%	20%
Cc1ccc(CSc2ncnc3onc(C)c23)cc1	u	u	-15%	u	20%	u
COC(=O)CCC(=O)OC1(C)C(=O)C=C2C=C(C3CC3)N(CCc3c[nH]c4ccccc34)C=C2C1=O (centres undefined)	26	u	x	12µM*	-11%	13%[14.2 µM]
SMILES	HCMV antiviral	Pf growth 96h	Lassa entry inh	Pf growth 48h	HCV inhibitor	MARV entry inh
Cc1ccc(O)c(CNc2cccc3cccnc23)c1	-40	u	-1%	u	u	-10%
O=C(CNC(=S)N(Cc1ccc(F)cc1)C1CCCCC1)NCCN1CCOCC1	88	112%	-15%	u	4%	-20%[46.1 µM]
CS(=O)(=O)NNC(=O)c1cc2cc3ccccc3nc2s1	-23	4.7µM*	9%[46.1 µM]	3%	11%	5%[46.1 µM]
COc1cccc(CN2CCN(Cc3ccc(OC)c(OC)c3)CC2CCO)c1 (centres undefined)	64	9.3µM*	1%	-5%	4%	-1%[46.1 µM]
O=c1c2oc3ccccc3c2[nH]c(=S)n1-c1ccc(F)cc1	-28	8.3µM*	4%	5%	20%	-1%
COc1cccc(NC(=O)Cn2cc(C(=O)c3ccc(C)cc3)c(=O)c3cc(OC)ccc32)c1	-21	u	12%[46.1 µM]	u	x	-7%[46.1 µM]
O=C1Cc2cc(S(=O)(=O)N3CCCCC3)cc3c2N1CCC3	-18	x	-5%[46.1 µM]	x	x	x
C[C@H]1COc2cc(NCCO)ccc2S(=O)(=O)N1	2	x	x	x	x	x
Cc1cc(C)cc(OC(C)C(=O)Nc2ccc(S(=O)(=O)Nc3cc(C)nc(C)n3)cc2)c1 (centres undefined)	x	13µM*	u	1%	-15%	-10%
C(=N\Nc1nc2ccccc2[nH]1)/C1CCCCC1	-87*	u	u	u	6%	5%[46.1 µM]
COc1ccc(CCNc2ncnc3c2cnn3-c2ccc(C)c(Cl)c2)cc1	-10	x	1%[46.1 µM]	x	x	x
N#Cc1cnn2c(C(F)(F)F)cc(-c3ccccc3)nc12	-35	236%	x	10µM*	-11%	x
COc1ccc(N2CC(C(=O)Nc3nnc(SCc4cccnc4)s3)CC2=O)cc1 (centres undefined)	u	13µM*	2%	u	19%	18%
Cc1ccc(C2=NNC(c3ccc(Cl)cc3)=Nc3ccccc32)o1	u	10µM*	-10%	10µM*	u	-14%
COc1cc(NC(=O)c2ccccc2Cl)c2ncccc2c1	29	u	x	-10%	10µM*	x
CCOC(=O)c1cc2c(=O)n3cccc(C)c3nc2n(CC(C)C)c1=NC(=O)c1ccco1	8	3.7µM*	3%[46.1 µM]	u	u	-11%[46.1 µM]
CC(=O)N1CCc2cc(Br)cc(S(=O)(=O)CCC(=O)Nc3ccc(C)cc3Cl)c21	-23	x	u	x	x	-4%[46.1 µM]
COc1cccc(CNCCCSc2nnnn2C)c1	10	x	5%[46.1 µM]	x	x	4%[46.1 µM]
COc1ccc(C2N(S(=O)(=O)c3ccccc3)CCN2S(=O)(=O)c2ccc(C)cc2)cc1 (centres undefined)	-6	9.3µM*	-17%	x	-16%	u
CCOc1ccc(CN2C(=O)c3ccccc3Sc3ccc(C(=O)O)cc32)cc1	-36	x	u	x	x	x
N#CCSc1nc2ccccc2c(=O)n1CCCC(=O)NCc1ccco1	22	-40%	6%	-1%	3%	16%[46.1 µM]
